Screens as filed in PubChem.
Pin1 inhibitor: qHTS Assay to Find Inhibitors of Pin1. AID 504891, 2011. 390,000 compounds, 0.009% hits. Peptidyl-prolyl cis-trans isomerase NIMA-interacting 1 (Homo sapiens), Q13526. Pin1 FP peptide displacement, HiFluor488, 10 min. Potency, µM (series often up to 115 µM), for inactives: at the highest dose activity, negative = inhibition, hits mostly inhibitors; active = well fitted inhibition curve with a large enough effect in the polarisation, with a control signal flat, not every such curve was filed as active; inconclusive = small, poorly fitted or top-dose-only effect, or effect the other way, or a change in a side signal; inactive = no such curve, though single readings can be large or run the other way; the % refers to the polarisation; also: % is scaled to controls: 0 for no effect and ±100 for the full control effect
Target sequence (Q13526 whole entry, looked up): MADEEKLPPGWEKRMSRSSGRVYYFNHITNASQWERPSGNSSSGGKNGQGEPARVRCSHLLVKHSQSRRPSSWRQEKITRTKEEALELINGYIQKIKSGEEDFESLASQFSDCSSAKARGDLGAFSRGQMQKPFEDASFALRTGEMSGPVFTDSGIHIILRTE
GLP1R cytotox: qHTS of GLP-1 Receptor Inverse Agonists: Cytotox Screen | AID 624418, 2012 | 410,000 compounds, 0.13% hits | HEK293 cAMP-luciferase reporter cells, luminescence, 24 h | Potency, µM (doses to about 38.3 µM), for inactives: at the highest dose activity change, negative = inhibition, hits mostly inhibitors;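 also: loss of luciferase light is scored as toxicity; % is scaled to controls: 0 for no effect and ±100 for the full control effect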
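Compound-treated cells are incubated 24 hr at 37 deg C under 5% CO2 after a 12 hour attachment period, then luciferase detection reagent is added and luminescence is measured following 12 min at room temperature; lowered signal indicates toxicity.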
Tb PFK inh: qHTS Assay to Find Inhibitors of T. brucei phosphofructokinase; ATP-dependent 6-phosphofructokinase (Trypanosoma brucei brucei), O15648; T. brucei PFK, ADP-Glo luminescence; Potency, µM (highest dose often 57.5 µM), without a hit: at the top dose activity, negative = inhibition, most hits filed as inhibitors; 330,000 compounds, 0.17% hits;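 also: 0% = uninhibited 1x PFK enzyme wells and -100% = no-enzyme wells; nearly all actives have a fitted effect of over 60% in size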
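Compounds were pin-transferred as a titration series up to 57 uM into substrate buffer (0.5 mM F6P, 0.1 mM ATP, pH 8.0), then 1.25 nM PFK was added and reactions ran 45 min before ADP-Glo detection.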
GLP-1R agonist: qHTS of GLP-1 Receptor Agonists. AID 624172, 2012. Potency, µM (top dose mostly 45.6 µM), inactives show at the highest dose activation, hits mostly activators. 380,000 compounds, 0.007% hits. HEK293 GLP-1R CRE-luciferase, luminescence, 4-6 h; cells express a hypersensitive GLP-1R form. Glucagon-like peptide 1 receptor (Homo sapiens), P43220; also: % of control where 0% means no effect
Target sequence (P43220 whole entry, looked up): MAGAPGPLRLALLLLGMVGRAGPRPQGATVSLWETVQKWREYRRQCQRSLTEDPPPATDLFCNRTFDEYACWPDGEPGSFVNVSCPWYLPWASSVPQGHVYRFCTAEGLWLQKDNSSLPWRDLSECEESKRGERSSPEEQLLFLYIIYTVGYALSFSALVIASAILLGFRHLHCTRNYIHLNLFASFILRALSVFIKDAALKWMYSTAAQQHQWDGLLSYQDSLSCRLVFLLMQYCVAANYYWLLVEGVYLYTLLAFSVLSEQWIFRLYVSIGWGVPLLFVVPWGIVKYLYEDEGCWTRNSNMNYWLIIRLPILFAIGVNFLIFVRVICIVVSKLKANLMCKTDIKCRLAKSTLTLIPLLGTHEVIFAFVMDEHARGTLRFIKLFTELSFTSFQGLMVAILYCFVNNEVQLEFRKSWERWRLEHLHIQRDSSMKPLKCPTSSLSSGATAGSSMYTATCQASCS
GLP1R inv ag: qHTS of GLP-1 Receptor Inverse Agonists (Inhibition Mode); Potency, µM (top dose mostly 38.3 µM), without a hit: at the top dose activity change, negative = inhibition, most hits filed as inhibitors; HEK293 GLP-1R CRE-luciferase, luminescence, 24 h; GLP-1R form is constitutively active; 410,000 compounds, 1.6% hits; also: % is scaled to controls: 0 for no effect and ±100 for the full control effect; nearly all actives have a fitted effect of over 55% in size
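Cells are plated, allowed 12 hours at 37 deg C, then treated with compounds for 24 hr before luciferase detection reagent is added and luminescence is read after 12 min at room temperature. The HEK293 line carries constitutively active GLP-1R with a cAMP-responsive reporter.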
Tb PGK inh: qHTS Assay to Find Inhibitors of Phosphoglycerate Kinase; Phosphoglycerate kinase, glycosomal (Trypanosoma brucei brucei), P07378; PGK/GAPDH coupled, Kinase-Glo luminescence, 60 min; Potency, µM (highest dose often 57.5 µM), for inactives: at the top dose activity change, negative = inhibition, actives largely listed as inhibitors; 380,000 compounds, 0.043% hits; also: % is scaled to controls: 0 for no effect and ±100 for the full control effect; nearly all actives have a fitted effect of over 60% in size
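Luminescent ATP detection (Kinase-Glo Plus) follows a 60-minute room-temperature incubation, with wells lacking PGK as controls. Buffer: 100 mM TEA (pH 7.6), 5 mM MgCl2, 0.01% Tween-20. Coupling enzyme GAPDH (100 nM final) supplies unstable 1,3-BPG in-well.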
An asterisk follows results filed as active; i = inactive; ? = inconclusive; / = no result given; [ ] = remark or other dose. Shown are actives, neighbours in structure and some others; about 1.8% of the full set was active somewhere. Unless noted, calls follow the shape of the dose curve; as a rule, active = well fitted curve in the direction sought with a large enough effect; inconclusive = small, poorly fitted or top-dose-only effect, or another doubt; inactive = no such curve, though single readings can be large; an effect the other way counts as inactive or inconclusive. Potency is read from the fitted curve at half-maximal effect.

SMILES | Pin1 inhibitor | GLP1R cytotox | Tb PFK inh | GLP-1R agonist | GLP1R inv ag | Tb PGK inh
Cc1ccc(C)c(S(=O)(=O)/N=C2\C=C(NS(=O)(=O)c3ccccc3)C(=O)c3ccccc32)c1 | -11% | -26% | 0% | -2% | 6% | -13%
COCCCNC(=S)N1CCN(C(c2ccccc2)c2ccccc2)CC1 | 17% | 13% | -6% | 4% | 10µM* | 0%
C/C(=N\NC(=S)NCc1ccccc1)c1ccc2c(c1)OCCO2 | 10% | ? | -5% | ? | 10µM* | i
CC(C)CNC(=S)NC(=O)c1ccc([N+](=O)[O-])cc1 | 0% | ? | -1% | -6% | 10µM* | -4%
O=C(Nc1ccc(Cl)cc1)NC1CCCCC1Cc1ccco1 (stereo not given) | 6% | -30% | 0% | -13% | 10µM* | i
CCc1cc(C(=O)Nc2cc(S(=O)(=O)N(CC)CC)ccc2N2CCOCC2)sc1C | 11% | -2% | 2% | 5% | 7.9µM* | -12%
COC(=O)[C@@]12C[C@@H](CC(=O)NCc3ccccc3)C(=O)N(Cc3ccccc3)C1=CCC(C)(C)C2 | / | -19% | / | / | 11µM* | /
Cc1ccc2c(c1)-c1c(cnn1CC(=O)O)CO2 | -5% | -6% | -2% | -14% | 3% | 5%
Cn1nnc2c(N3CCN(c4cccc(Cl)c4)CC3)ncnc21 | -5% | 4% | / | / | 2% | -5%
COC(=O)c1ccc(NC(=O)CSc2ncc3c(n2)-c2cc(Cl)ccc2N(Cc2ccccc2)S3(=O)=O)cc1 | 19% | 5% | / | / | -1% | -2%
CCOC(=O)C1CCN(c2nc3ccccc3nc2C(C#N)C(=O)NCCc2ccccc2)CC1 (stereo not given) | / | / | 9.5µM* | / | / | /
CCCCNc1c(-c2ccc(SC3CCCCC3)c(OC)c2)nc2ccc(C)cn12 | 7% | 0% | 8% | -3% | 8.9µM* | 5%
C/C=C(/C)C(=O)O[C@@H]1c2c(ccc3ccc(=O)oc23)O[C@@H]1C(C)(C)OC(=O)/C(C)=C\C | 11% | 5% | 0% | -1% | 13µM* | 3%
CC(C)(C)c1cc(C(=O)N/N=C/c2ccc(O)cc2)n(-c2ccccc2)n1 | -1% | 9% | -3% | -4% | 2µM* | 7%
Cc1ccc(N(CC(=O)N2CCc3ccccc32)S(=O)(=O)c2cccs2)cc1 | 19% | 4% | -8% | 0% | 10µM* | /
COc1cccc(-c2cccc(NC(=O)C3CCN(Cc4nccs4)CC3)c2)c1 | -2% | -4% | 2% | -3% | -22% | -6%
COc1ccc(NC(=O)CSc2nnc(-c3ccc(OC)cc3)s2)cc1 | -2% | 5% | / | / | 0% | -7%
Cc1ccc(NS(=O)(=O)c2cccc(F)c2)cc1C | 3% | / | / | / | / | /
Cn1nnnc1Sc1ncnc2scc(-c3cccc([N+](=O)[O-])c3)c12 | -14% | / | / | / | / | /
S=C(Nc1ccccn1)Nc1ccccc1Cl | -6% | 6.3µM* | -4% | 14% | ? | -2%
CCc1ccc(CSc2nccn2-c2ccccc2)cc1 | -13% | 0% | -1% | 15% | 6.3µM* | -2%
COc1ccc(Cn2c(CO)cnc2SCc2ccc(C)cc2)cc1 | 0% | 4% | / | / | 0% | 10%
CC(=O)N/N=C/C1=CCC2CC1C2(C)C (stereo not given) | -1% | -4% | -5% | 7% | 17% | -3%
CCn1c(NCc2cc(Br)ccc2NS(=O)(=O)c2ccc(C)cc2)nc2ccccc21 | 12% | -30% | 1% | -32% | 11µM* | -1%
COc1ccc2nc(-c3cccc(F)c3)sc2c1 | -3% | / | / | / | / | /
SMILES | Pin1 inhibitor | GLP1R cytotox | Tb PFK inh | GLP-1R agonist | GLP1R inv ag | Tb PGK inh
COc1ccccc1/C=C/c1nc2ccccc2n1C(C)C | ? | 10% | / | / | ? | -3%
O=C(Cc1coc2cc3c(cc12)CCC3)NC1CCCCCCC1 | ? | 0% | 9% | 0% | ? | -3%
CC(NCC(O)COc1ccc2ccccc2c1)c1ccccc1 (stereo not given) | -18% | ? | 1% | 10% | 2.8µM* | -1%
N#CC(C#N)=Cc1cn(-c2ncc(C(F)(F)F)cc2Cl)c2ccccc12 | 12% | -9% | -13% | -2% | 7.9µM* | i
O=C(O)c1cc(NC(=O)c2ccc([N+](=O)[O-])cc2)cc(NC(=O)c2ccc([N+](=O)[O-])cc2)c1 | -12% | 0% | -2% | 0% | 15% | -7%
O=C(Nc1ccc(Cl)cc1)NC1CCCCC1 | 2% | 3% | -3% | 4% | -2% | -1%
CN(C)CCCNc1oc(-c2cccc(Cl)c2)nc1C#N | -1% | -2% | 3% | -2% | 6.3µM* | -2%
Cc1ccc(NC(=O)N2CCCN(Cc3ccc(F)cc3)C2)cc1C | -2% | ? | 2% | -12% | 4µM* | 3%
CC1=Nc2ccccc2/C1=C/c1nc(-c2ccc(C)s2)oc1O | ? | -12% | -2% | -1% | -6% | 9%
c1ccc(CN2CCN(CCOCCOc3cccc4ccccc34)CC2)cc1 | -3% | ? | -10% | 0% | 7.9µM* | -6%
COc1cccc(OCc2cc(C(=O)N(Cc3ccccc3)CC3CC3)no2)c1 | -2% | -4% | 0% | 9% | 8.9µM* | -3%
COc1ccc(CN2CCN(C(=O)CC(C)C)CC2)cc1Br | 2% | 4% | 0% | 5% | -1% | 4%
[NH-]CCC([O-])=NC(Cc1cnc[nH]1)C(=O)[O-].[Zn+2] (stereo not given) | / | / | / | -1% | / | /
OCCN(CCO)c1nc2ccccc2[nH]1 | 0% | -7% | -5% | 4% | -8% | -6%
O=C(CSc1nc2ccccc2nc1SCC(=O)N1CCCCC1)N1CCCCC1 | 4% | ? | -5% | -1% | 10µM* | 5%[11.5 µM]
